Among the data in PubChem BioAssay (Tox21) are Potency, outcome and PLD induction values, retold here.

Values without a mark were called inactive. Inconclusive results are not listed. Calls of active or inactive are those of the source. Unless noted, the call rests on the fitted dose curve; in most records, active means well fitted curve in the direction sought with a large enough effect in the repeat runs; inconclusive means weak or mixed curves; inactive means no such curve, though single readings can be large; an effect the other way counts as inactive or inconclusive.

Test [1] can be described thus: qHTS assay to identify small molecule antagonists of the estrogen receptor alpha (ER-alpha) signaling pathway using the BG1 cell line in the presence of 0.1 nM 17-beta-estradiol - cell viability counter screen (AID 1259241). Further: nearly all actives have a fitted effect of over 40% in size. The method in brief: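 Viability in VM7Luc4E2 cells after 22 hr compound exposure under 0.1 nM 17beta-estradiol stimulation, by CellTiter-Fluor.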
Background: In qHTS, concentration-response curves come from the screen itself.

Test [2] can be described thus: qHTS assay to identify small molecule antagonists of the androgen receptor (AR) signaling pathway using the MDA cell line in the presence of 0.5 nM R1881 - cell viability counter screen (AID 1259242). Further: nearly all actives have a fitted effect of over 45% in size. In short, it runs like this: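 MDA-kb2 cells (human breast carcinoma, stably carrying MMTV-luciferase reporter) were exposed to compounds with 0.5 nM R1881 (final) for 16 hr at 37C, 0% CO2; viability then read as live-cell protease fluorescence (CellTiter-Fluor, 30 min) in the same wells.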

Test [3] concerns the target Androgen receptor (Homo sapiens) (UniProt P10275). Briefly: qHTS assay to identify small molecule antagonists of the androgen receptor (AR) signaling pathway using the MDA cell line in the presence of 0.5 nM R1881 (AID 1259243). Further: nearly all actives have a fitted effect of over 50% in size. Further: potency means the concentration at half of the fitted maximal effect. In short, it runs like this:
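MDA-kb2 human breast carcinoma cells carrying an MMTV-luciferase reporter (AR- and GR-responsive) were plated, rested 5 hr at 37C, dosed with compounds, then stimulated with 0.5 nM R1881 (final) for 16 hr; luminescence was read after ONE-Glo.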

Test [4] in a line: qHTS assay to identify small molecule HDAC inhibitors (AID 1259364). Further: top concentration of the series differs between compounds; nearly all actives have a fitted effect of over 45% in size. In short, it runs like this:
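Wild-type HCT-116 cells were plated overnight, exposed to compounds for 2 h at 37 °C, then given HDAC-Glo class I/II luminogenic reagent for 30 min at room temperature before luminescence was read.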

The nature of test [5]: qHTS assay to identify small molecule agonists of the sonic hedgehog signaling (Shh) pathway (AID 1259368; calls by dose curve; further: series mostly up to about 92 µM; nearly all actives have a fitted effect of over 15% in size). In short, it runs like this:
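NIH/3T3-derived 3T3Gli1-Luc cells carrying a stably integrated Gli1 response element–firefly luciferase reporter were plated, left 4 hr at 37 C, then given compounds in DMSO for 24 hr. Luminescence was read 30 min after adding luciferase reagent.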

Test [6] deals with Estrogen receptor beta (Homo sapiens) (UniProt Q92731). Briefly: qHTS assay to identify small molecule agonists of the estrogen receptor beta (ER-beta) signaling pathway (AID 1259377; active means well fitted activation curve with a large enough effect in the signal ratio in the repeat runs, not every such curve was filed as active; the % refers to the signal ratio). In short, it runs like this: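 Measured by fluorescence intensity from a B/G FRET beta-lactamase substrate (2 h, room temperature) in ER-beta-UAS-bla HEK293T cells treated with DMSO-dissolved compounds for 16 hr at 37C and 5% CO2.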

The target is the same in test [7]. Briefly: qHTS assay to identify small molecule antagonists of the estrogen receptor beta (ER-beta) signaling pathway (AID 1259378; active means well fitted inhibition curve with a large enough effect in the signal ratio in the repeat runs, not every such curve was filed as active; the % refers to the signal ratio; further: potency means the concentration at half of the fitted maximal effect). The method in brief: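 ER-beta-UAS-bla HEK293T cells in 2% charcoal-stripped FBS medium treated with compound plus 1nM final 17-beta-estradiol for 16 hr at 37C. Beta-lactamase reporter read by FRET substrate fluorescence after 2 hours at room temperature.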

The nature of test [8]: qHTS assay to identify small molecule agonists of the androgen receptor (AR) signaling pathway in the presence of an antagonist - cell viability counter screen (AID 1259379). Further: series mostly up to about 92 µM; nearly all actives have a fitted effect of over 25% in size. The method in brief:
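MDA-kb2 human breast carcinoma cells (stable MMTV-luciferase, AR/GR responsive) were seeded 3,000 cells/well, pre-incubated 5 hr at 37C without CO2, then given 3.0uM nilutamide and compounds at 15 concentrations for 16 hr. Viability was read by CellTiter-Fluor fluorescence.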

Test [9] can be described thus: qHTS assay to identify small molecule agonists of the estrogen receptor beta (ER-beta) signaling pathway - cell viability counter screen (AID 1259380). Further: nearly all actives have a fitted effect of over 30% in size. Further: potency means the concentration at half of the fitted maximal effect. The method in brief:
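ER-beta-UAS-bla HEK293T cells in medium with 2% charcoal-stripped FBS were preincubated 6 hr at 37C, dosed with compound in DMSO for 16 hr, then after the bla read, CellTiter-Glo was added for 30 min at room temperature; luminescence recorded.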

For test [10], the target named is Androgen receptor (Homo sapiens) (UniProt P10275). Briefly: qHTS assay to identify small molecule agonists of the androgen receptor (AR) signaling pathway in the presence of an antagonist (AID 1259381; calls by dose curve; further: nearly all actives have a fitted effect of over 15% in size). In short, it runs like this:
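MDA-kb2 human breast carcinoma cells carrying an MMTV-luciferase reporter (AR- and GR-responsive) were treated with compounds at 15 concentrations plus 3.0uM final nilutamide for 16hr at 37C without CO2; luminescence was read after ONE-Glo addition.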

A short description of test [11]: qHTS assay to identify small molecule antagonists of the estrogen receptor beta (ER-beta) signaling pathway - cell viability counter screen (AID 1259382). Further: series mostly up to about 92 µM; nearly all actives have a fitted effect of over 55% in size. In short, it runs like this: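 ER-beta-UAS-bla HEK293T cells (2,000/well, 2% charcoal-stripped FBS) were pre-incubated 6 hr at 37C, then given compound plus 1nM final 17-beta-estradiol for 16 hr. Viability was read in the same wells by CellTiter-Glo luminescence after 30 min at room temperature.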

Test [12] concerns the target Estrogen receptor (Homo sapiens) (UniProt P03372). Kind of test: qHTS assay to identify small molecule antagonists of the estrogen receptor alpha (ER-alpha) signaling pathway using the BG1 cell line in the presence of 0.1 nM 17-beta-estradiol (AID 1259244). Further: nearly all actives have a fitted effect of over 50% in size. In short, it runs like this:
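VM7Luc4E2 cells (endogenous full-length ER-alpha, stable 4xERE-luciferase) were grown 5 days in phenol red-free medium with charcoal-stripped FBS, then exposed 22 h at 37C to compounds plus 0.1 nM (final) 17beta-estradiol; ONE-Glo luminescence read-out.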

Test [13] can be described thus: qHTS assay to identify small molecule antagonists of the sonic hedgehog signaling (Shh) pathway (AID 1259369; calls by dose curve; further: nearly all actives have a fitted effect of over 45% in size; further: potency means the concentration at half of the fitted maximal effect). The method in brief: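 NIH/3T3-derived 3T3Gli1-Luc cells with stably integrated Gli1-Luc reporter were preincubated 4hr at 37 C, then given compounds in DMSO plus Shh conditioned medium and incubated 24hr. Firefly luciferase luminescence read after 30min reagent at room temperature.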

Test [14] has as its target Estrogen receptor (Homo sapiens) (UniProt P03372). Briefly: qHTS assay to identify small molecule agonists of the estrogen receptor alpha (ER-alpha) signaling pathway in the presence of an antagonist (AID 1259383; calls by dose curve; further: top concentration of the series differs between compounds; nearly all actives have a fitted effect of over 15% in size). In short, it runs like this:
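VM7Luc4E2 cells (endogenous full-length ER-alpha, 4×ERE-luciferase) were precultured 5 days in phenol red-free medium with 10% charcoal-stripped FBS, given 10.0nM ICI-182,780 (final), then treated with compounds at 15 concentrations for 22hr at 37C; luminescence read with ONE-Glo.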

Test [15] is described as follows: qHTS assay to identify small molecule agonists or antagonists of the thyroid stimulating hormone receptor (TSHR) signaling pathway - wild type cell line counter screen (AID 1259384; calls by dose curve). In short, it runs like this:
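Wild-type Hek293 cells, 800/well, 18 h at 37C, then compound with Ro20-1724 for 30 min RT. cAMP by HTRF (cAMP-d2/anti-cAMP cryptate), 1 h RT, fluorescence read. 15 concentrations, triplicates.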

The target of test [16] is Thyrotropin receptor (Homo sapiens) (UniProt P16473). Briefly: qHTS assay to identify small molecule antagonists of the thyroid stimulating hormone receptor (TSHR) signaling pathway (AID 1259385; calls by dose curve; further: nearly all actives have a fitted effect of over 20% in size). The method in brief: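 TSHR-HEK293 cells (800/well) plated 18 h, then compounds with Ro20-1724 and TSH at 1.5 ng/mL final, 30 min at room temperature. cAMP quantified by HTRF (cAMP-d2/anti-cAMP-cryptate, 1 h); 15 concentrations in triplicate.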

Test [17] is described as follows: qHTS assay to identify small molecule phospholipidosis (PLD) inducers (AID 1259344; active means well fitted curve in the direction sought with a large enough effect; an effect the other way counts as inactive or inconclusive). In short, it runs like this:
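Quantitative HTS in HepG2: compound plus LipidTOX Red dye for 24 h, paraformaldehyde fixation with Hoechst 33342, widefield high-content imaging; amiodarone as positive and DMSO as negative control.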

A short description of test [18]: qHTS assay to identify small molecule HDAC inhibitors - cell viability counter screen (AID 1259365). Further: series mostly up to about 92 µM; nearly all actives have a fitted effect of over 50% in size. The method in brief: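 Cytotoxicity was gauged in wild-type HCT-116 cells after a brief 2hr treatment with DMSO-dissolved compounds at 37C and 5% CO2, using CellTiter-Glo luminescence developed for 30min at room temperature.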
A short description of test [19]: qHTS assay to identify small molecule agonists of the sonic hedgehog signaling (Shh) pathway - cell viability counter screen (AID 1259366). Further: nearly all actives have a fitted effect of over 50% in size. The method in brief:
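Stable Gli1-Luc NIH/3T3 clone, 2,000 cells/well. Compound exposure 24hr at 37C. Read-out: CellTiter-Fluor fluorescence.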

Test [20] can be described thus: qHTS assay to identify small molecule antagonists of the sonic hedgehog signaling (Shh) pathway - cell viability counter screen (AID 1259367). Further: nearly all actives have a fitted effect of over 55% in size. In short, it runs like this:
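Seed 3T3 Gli1-Luc cells at 2,000 per well; incubate 4 hr; add compound in DMSO, then conditioned medium; incubate at 37C with 5% CO2; add CellTiter-Fluor after 23 hr; read fluorescence 1 hr later.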
On the % scale 0 is the no-effect control and ±100 the full control effect.

Estrogen receptor beta (Homo sapiens), sequence (Q92731 whole entry, looked up): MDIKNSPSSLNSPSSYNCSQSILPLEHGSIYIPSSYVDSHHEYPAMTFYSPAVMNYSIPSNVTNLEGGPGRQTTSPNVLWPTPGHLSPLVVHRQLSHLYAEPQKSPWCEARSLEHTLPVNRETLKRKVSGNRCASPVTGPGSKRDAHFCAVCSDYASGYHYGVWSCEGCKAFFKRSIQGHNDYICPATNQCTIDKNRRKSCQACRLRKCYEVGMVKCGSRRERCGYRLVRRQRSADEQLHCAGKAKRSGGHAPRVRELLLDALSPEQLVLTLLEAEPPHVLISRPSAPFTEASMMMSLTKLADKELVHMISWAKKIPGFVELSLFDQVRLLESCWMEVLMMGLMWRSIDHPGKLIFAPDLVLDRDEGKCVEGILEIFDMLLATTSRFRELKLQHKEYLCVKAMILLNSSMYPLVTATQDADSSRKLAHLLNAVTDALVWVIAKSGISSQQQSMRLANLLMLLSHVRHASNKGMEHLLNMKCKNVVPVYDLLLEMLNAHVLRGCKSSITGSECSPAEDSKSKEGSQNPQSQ
Thyrotropin receptor (Homo sapiens), sequence (P16473 whole entry, looked up): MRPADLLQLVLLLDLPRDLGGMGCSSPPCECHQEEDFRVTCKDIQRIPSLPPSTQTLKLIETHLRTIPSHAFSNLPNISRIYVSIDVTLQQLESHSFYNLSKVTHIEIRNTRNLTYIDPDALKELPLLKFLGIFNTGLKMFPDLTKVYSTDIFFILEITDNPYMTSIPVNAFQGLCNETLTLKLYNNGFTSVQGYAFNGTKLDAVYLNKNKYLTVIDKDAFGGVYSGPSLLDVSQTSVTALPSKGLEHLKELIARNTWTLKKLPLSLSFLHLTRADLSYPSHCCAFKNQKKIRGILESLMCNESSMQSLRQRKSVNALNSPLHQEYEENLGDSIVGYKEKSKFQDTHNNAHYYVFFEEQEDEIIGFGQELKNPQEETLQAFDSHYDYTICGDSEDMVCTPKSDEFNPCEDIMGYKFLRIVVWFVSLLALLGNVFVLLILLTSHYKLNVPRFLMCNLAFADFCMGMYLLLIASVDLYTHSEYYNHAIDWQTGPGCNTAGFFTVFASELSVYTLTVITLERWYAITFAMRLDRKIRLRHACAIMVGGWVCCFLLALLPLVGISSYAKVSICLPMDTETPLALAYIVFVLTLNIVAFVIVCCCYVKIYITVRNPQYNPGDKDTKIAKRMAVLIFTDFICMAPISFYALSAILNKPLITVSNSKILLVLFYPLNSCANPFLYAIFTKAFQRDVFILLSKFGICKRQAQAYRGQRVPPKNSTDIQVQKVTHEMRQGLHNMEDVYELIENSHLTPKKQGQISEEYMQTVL
Estrogen receptor (Homo sapiens), sequence (P03372 whole entry, looked up): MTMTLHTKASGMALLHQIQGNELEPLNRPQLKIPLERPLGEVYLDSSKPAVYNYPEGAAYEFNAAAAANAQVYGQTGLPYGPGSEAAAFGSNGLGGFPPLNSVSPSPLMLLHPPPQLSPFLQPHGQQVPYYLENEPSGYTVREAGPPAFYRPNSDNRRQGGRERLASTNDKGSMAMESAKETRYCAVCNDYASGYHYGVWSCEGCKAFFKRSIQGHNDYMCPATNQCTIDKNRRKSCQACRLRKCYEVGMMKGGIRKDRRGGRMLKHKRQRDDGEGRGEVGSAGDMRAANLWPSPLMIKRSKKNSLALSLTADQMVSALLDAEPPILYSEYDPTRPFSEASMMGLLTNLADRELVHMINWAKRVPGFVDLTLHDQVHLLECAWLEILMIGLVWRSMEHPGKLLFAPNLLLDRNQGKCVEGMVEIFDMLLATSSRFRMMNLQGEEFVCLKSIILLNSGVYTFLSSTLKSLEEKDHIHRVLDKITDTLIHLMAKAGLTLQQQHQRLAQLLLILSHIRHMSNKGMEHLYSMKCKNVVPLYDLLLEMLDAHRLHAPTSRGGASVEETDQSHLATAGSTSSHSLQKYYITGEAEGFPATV
Androgen receptor (Homo sapiens), sequence (P10275 whole entry, looked up): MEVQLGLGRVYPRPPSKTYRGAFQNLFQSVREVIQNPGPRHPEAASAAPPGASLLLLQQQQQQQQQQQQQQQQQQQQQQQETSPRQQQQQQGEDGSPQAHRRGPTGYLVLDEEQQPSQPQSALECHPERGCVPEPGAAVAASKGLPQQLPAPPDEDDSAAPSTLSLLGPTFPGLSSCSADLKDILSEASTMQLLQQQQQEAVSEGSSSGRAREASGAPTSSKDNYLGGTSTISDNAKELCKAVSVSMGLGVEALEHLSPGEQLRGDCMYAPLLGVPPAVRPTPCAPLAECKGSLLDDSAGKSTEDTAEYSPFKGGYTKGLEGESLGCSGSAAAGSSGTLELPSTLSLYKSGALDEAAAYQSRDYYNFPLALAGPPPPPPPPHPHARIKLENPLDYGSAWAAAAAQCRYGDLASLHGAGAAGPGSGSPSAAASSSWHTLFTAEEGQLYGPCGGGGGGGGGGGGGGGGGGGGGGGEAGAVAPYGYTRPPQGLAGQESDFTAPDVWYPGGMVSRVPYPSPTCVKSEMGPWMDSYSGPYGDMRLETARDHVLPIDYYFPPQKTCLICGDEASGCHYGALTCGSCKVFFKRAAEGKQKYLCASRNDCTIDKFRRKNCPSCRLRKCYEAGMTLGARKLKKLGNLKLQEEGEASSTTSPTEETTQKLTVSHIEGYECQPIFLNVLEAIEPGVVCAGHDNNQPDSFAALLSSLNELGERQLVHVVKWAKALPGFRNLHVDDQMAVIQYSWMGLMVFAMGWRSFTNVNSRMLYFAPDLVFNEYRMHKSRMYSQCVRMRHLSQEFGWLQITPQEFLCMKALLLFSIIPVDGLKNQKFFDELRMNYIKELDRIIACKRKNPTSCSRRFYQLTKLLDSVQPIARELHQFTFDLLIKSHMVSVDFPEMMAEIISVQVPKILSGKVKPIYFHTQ

With `Cc1cc(N)c2cc(NC(=O)Nc3ccc4nc(C)cc(N)c4c3)ccc2n1`, the Potency entry in test [1], in [2], in test [3], in test [4], in test [6] and in [7] was “inactive” throughout. Also, the Potency entry in test [8], in [9], in test [10] and in test [11] was “inactive” each time. In addition, in test [5], the compound was called inactive.
On to `O[C@@H](COc1cccc2ncccc12)CN1CCN(C2c3ccccc3[C@@H]3[C@H](c4ccccc42)C3(F)F)CC1` (stereo not given in full), for which the Potency entry in [1], in test [2], in test [12], in [6], in test [8] and in test [14] was “inactive” throughout. Further, the Potency result in test [15] and in test [16] was “inactive” throughout. The Potency is 13.3 µM (active) in test [3], 13.3 µM (active) in test [13], 16.8 µM (active) in test [7] and 26.6 µM (active) in test [9]. Moreover, the result in [5] was inactive.
For the compound `C#CCN(C)CCCOc1ccc(Cl)cc1Cl`, the Potency result in [1], in test [2], in [12], in test [17], in test [4] and in test [18] was “inactive” in each case. Besides, the Potency entry in test [19], in test [20], in test [13], in test [6], in test [7] and in test [8] was “inactive” each time. Moreover, the Potency entry in [11] and in [14] was “inactive” in each case. The compound was called inactive in [5].
Consider `COC(=O)C1=C(C)NC(COC(N)=O)=C(C(=O)OC(C)C)C1c1cccc(Cl)c1Cl` (stereo not given), for which the Potency entry in [1], in test [2], in test [3], in test [12], in [4] and in test [18] was “inactive” in each case. The Potency entry in [19], in [6], in test [7], in test [8], in test [10] and in test [11] was “inactive” each time. The Potency entry in test [14] and in test [15] was “inactive” in each case. Besides, the PLD induction in [17] is -2.54% [at 7.66 µM]. The outcome in [5] was inactive.
In the case of `OCCNCc1ccccc1`, the Potency result in test [1], in test [2], in test [3], in test [12], in test [4] and in test [18] was “inactive” throughout. In addition, the Potency entry in test [19], in [20], in [13], in [6], in [7] and in test [9] was “inactive” each time. The Potency entry in [10], in test [11] and in test [14] was “inactive” in each case. Moreover, the outcome in test [5] was inactive.
With `COc1ccnc(CS(=O)c2nc3ccc(OC(F)F)cc3[nH]2)c1OC` (stereo not given), the Potency entry in test [1], in test [2], in test [12], in test [17], in test [4] and in test [18] was “inactive” each time. The Potency entry in [19], in test [20], in test [13], in test [6], in [7] and in test [8] was “inactive” in each case. Further, the Potency result in test [9], in [11], in test [14], in test [15] and in test [16] was “inactive” throughout. Moreover, the outcome in test [5] was inactive.
As for `O=C(c1ccc(F)cc1)C1CCN(CCn2c(=S)[nH]c3ccccc3c2=O)CC1`, the Potency entry in test [1], in [2], in test [3], in test [4], in test [18] and in [20] was “inactive” each time. Besides, the Potency result in [13], in test [10], in [15] and in test [16] was “inactive” in each case. In addition, in test [5], the outcome was inactive.
In the case of `C[C@@H]1C[C@H]2O[C@@]3(O[C@@H]2C(C)(C)O)[C@H](O)[C@@]2(C)[C@@H]4CC[C@H]5C(C)(C)[C@@H](O[C@@H]6OC[C@@H](O)[C@H](O)[C@H]6O)CC[C@@]56C[C@@]46CC[C@]2(C)[C@@H]13`, the Potency result in [1], in test [2], in [3], in test [12], in test [4] and in test [18] was “inactive” in each case. Besides, the Potency result in test [19], in test [20], in test [6], in [7], in test [10] and in test [11] was “inactive” in each case. Further, the Potency result in test [14] and in test [15] was “inactive” in each case. Further, the compound was classed as inactive in test [5].
